Read-out in one assay: CD40, CD40 (gene 958)
The assay is described as follows: BSK_IMphg_CD40: BioMAP Diversity Plus: IMphg Assay for CD40 Biomarker Activity (AID 2284288). Conditions: primary human endothelial cells with macrophages. The method in brief: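 Venular endothelial cells co-cultured with macrophages (human primary), CD40 measured by ELISA 24 h after dosing. Positive-direction fit vs DMSO baseline; cytotoxicity tracked by SRB total-protein staining in parallel cultures.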

Read-out in assay [1]: TIMP metallopeptidase inhibitor 2 (TIMP2), TIMP2 (gene 7077)
Briefly: BSK_hDFCGF_TIMP2: BioMAP Diversity Plus: hDFCGF Assay for TIMP metallopeptidase inhibitor 2 (TIMP2) Biomarker Activity (AID 2284289). The settings on record: primary human foreskin fibroblasts. The method in brief: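 Primary human foreskin fibroblasts in the hDFCGF system, dosed for 24 h; TIMP-2 level measured by ELISA, fitted in the positive direction against DMSO; cytotoxicity checked in parallel by sulforhodamine B total protein staining.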

Read-out in assay [2]: Interleukin-1 alpha (IL1a), IL1A (gene 3552)
The assay is described as follows: BSK_IMphg_IL1a: BioMAP Diversity Plus: IMphg Assay for Interleukin-1 alpha (IL1a) Biomarker Activity (AID 2284290). The settings on record: primary human endothelial cells with macrophages. An outline of the steps:
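Human venular endothelial cells co-cultured with macrophages, IMphg system. IL-1α is measured by ELISA 24 h after dosing and fitted in the positive direction against DMSO. Cytotoxicity is assessed by SRB staining of parallel cultures.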

Read-out in assay [3]: E-selectin (Homo sapiens) (UniProt P16581)
Briefly: BSK_IMphg_ESelectin: BioMAP Diversity Plus: IMphg Assay for Eselectin Biomarker Activity (AID 2284291). Conditions: primary human endothelial cells with macrophages. An outline of the steps:
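Human venular endothelial cell–macrophage co-culture, E-selectin measured by ELISA 24 h after chemical dosing. Signal fitted in the positive direction against DMSO as negative control and baseline.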

Assay [4] in a line: BSK_IMphg_SRB: Viability Assessment in the BioMAP Diversity Plus: IMphg Assay (AID 2284292).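 Further: measured one day after compound addition.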 The settings on record: primary human endothelial cells with macrophages. An outline of the steps: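 Human venular endothelial cells with macrophages, 24 h after chemical dosing; total protein by 0.1% SRB staining after 10% TCA fixation, read at 560 nm. Positive-direction fitting versus DMSO baseline.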

Read-out in assay [5]: Macrophage colony-stimulating factor (MCSF), CSF1 (gene 1435)
Briefly: BSK_IMphg_MCSF: BioMAP Diversity Plus: IMphg Assay for Macrophage colony-stimulating factor (MCSF) Biomarker Activity (AID 2284293). Conditions: primary human endothelial cells with macrophages. An outline of the steps:
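Co-culture of human venular endothelial cells and macrophages, 24 hours of chemical exposure. M-CSF quantified by ELISA, with parallel SRB total-protein staining for cytotoxicity; activity fitted relative to DMSO.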

Read-out in assay [6]: Interleukin-10 (IL10), IL10 (gene 3586)
Briefly: BSK_IMphg_IL10: BioMAP Diversity Plus: IMphg Assay for Interleukin-10 (IL10) Biomarker Activity (AID 2284294). The settings on record: primary human endothelial cells with macrophages. The method in brief: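 Human venular endothelial cells cocultured with macrophages, dosed 24 h; IL-10 measured by ELISA, activity relative to DMSO. Cytotoxicity assessed in parallel cultures by sulforhodamine B total-protein staining.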

Assay [7] is described as follows: BSK_IMphg_SRB.Mphg: Macrophage Viability Assessment in the BioMAP Diversity Plus: IMphg Assay (AID 2284295). Conditions: primary human endothelial cells with macrophages. The method in brief:
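Venular endothelial cells co-cultured with macrophages, read 24 h after dosing. Total protein measured by 0.1% SRB staining after 10% TCA fixation, absorbance at 560 nm. Fitted in positive direction against DMSO baseline.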

Read-out in assay [8]: Thrombomodulin, THBD (gene 7056)
The assay is described as follows: BSK_LPS_Thrombomodulin: BioMAP Diversity Plus: LPS Assay for Thrombomodulin Biomarker Activity (AID 2284296). The settings on record: primary human HUVEC with PBMC. An outline of the steps:
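Human umbilical vein endothelial cells co-cultured with PBMC and stimulated with LPS; cell-surface thrombomodulin measured by ELISA 24 hours after compound. Gain or loss versus DMSO; cytotoxicity checked by SRB staining in parallel cultures.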

Read-out in the next assay: CD69, CD69 (gene 969)
Briefly: BSK_LPS_CD69: BioMAP Diversity Plus: LPS Assay for CD69 Biomarker Activity (AID 2284303). The settings on record: primary human HUVEC with PBMC. An outline of the steps:
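Human umbilical vein endothelial cells co-cultured with PBMC under LPS stimulation, chemical exposure 24 h; cell-surface CD69 measured by ELISA and fitted in the positive direction versus DMSO.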

In a further assay the test system is TTR (gene 7276). The assay is described as follows: CCTE_GLTED_hTTR_0.5uM: CCTE's human Transthyretin (hTTR) Inhibition Assay, with 0.5uM TTR, Great Lakes Toxicology and Ecology Division (GLTED) Lab (AID 2284320). An outline of the steps:
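Cell-free displacement assay in which human TTR at 0.5 uM was incubated with test chemical for 2 h. Displacement of the ANSA probe was read by fluorescence at 380 nm excitation/475 nm emission. Loss of signal was fitted in the positive direction versus DMSO.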

Assay [9] can be described thus: Tanguay_ZF_120hpf_MO24: Oregon State University Tanguay Lab 24 Hour Post-fertilization zebrafish Assay for Mortality (AID 2284389). The method in brief:
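Dechorionated wild-type zebrafish embryos, 1 per well, statically exposed from 6 hpf at 28C, 0.64% DMSO final. Mortality scored as binary present/absent at 24 hpf by brightfield microscopy, relative to DMSO.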

Assay [10] is described as follows: CCTE_Mundy_HCI_iCellGluta_NOG_NeuronCount: CCTE's Neurite Outgrowth Assay in iCellGluta cells for Neuron Count, Mundy Lab (AID 2284340; active means hit-call score of the fitted dose curve at least 0.9, where 1 is the maximum;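 further: cells fixed about 48 h after compound addition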). An outline of the steps: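 Neuron count read by automated high-content imaging of Hoechst 33342 and betaIII-tubulin/Alexa Fluor-488 labelling in human iPSC glutamatergic neurons. Activity fitted relative to DMSO.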
Assay [11] can be described thus: CCTE_Mundy_HCI_iCellGluta_NOG_NeuriteCount: CCTE's Neurite Outgrowth Assay in iCellGluta cells for Neurite Count, Mundy Lab (AID 2284342; active means hit-call score of the fitted dose curve at least 0.9, where 1 is the maximum;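 further: chemical exposure about 48 hours starting 2 hours after plating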).

Several values for one entry are separate records, joined by “and”; a condition that tells them apart may be missing. Equal values may be shown once. Inconclusive results are not listed. A structure can be active in one record and inactive in another. Activity calls are given as the source filed them. How the source made its calls, unless noted: active means hit-call score of the fitted dose curve at least 0.9, where 1 is the maximum; inactive means score below 0.9.

E-selectin (Homo sapiens), sequence (P16581 whole entry, looked up): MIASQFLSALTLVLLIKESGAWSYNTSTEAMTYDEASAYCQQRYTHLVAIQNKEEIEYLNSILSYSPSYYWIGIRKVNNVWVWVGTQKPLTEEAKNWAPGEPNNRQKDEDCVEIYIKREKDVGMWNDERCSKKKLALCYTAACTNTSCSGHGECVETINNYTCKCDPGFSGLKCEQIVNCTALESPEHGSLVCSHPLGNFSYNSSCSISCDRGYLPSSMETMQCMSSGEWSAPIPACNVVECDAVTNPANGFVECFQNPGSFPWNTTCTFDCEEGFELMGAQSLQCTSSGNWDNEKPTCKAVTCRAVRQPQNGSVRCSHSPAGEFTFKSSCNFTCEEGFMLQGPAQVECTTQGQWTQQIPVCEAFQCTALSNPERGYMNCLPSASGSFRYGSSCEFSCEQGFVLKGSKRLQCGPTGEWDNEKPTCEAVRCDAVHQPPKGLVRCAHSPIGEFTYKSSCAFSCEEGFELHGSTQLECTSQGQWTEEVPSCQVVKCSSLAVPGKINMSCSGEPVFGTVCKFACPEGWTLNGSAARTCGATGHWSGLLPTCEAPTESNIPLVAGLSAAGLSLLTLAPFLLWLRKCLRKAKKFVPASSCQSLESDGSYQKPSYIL

As for `C=CC(=O)OCC(F)(F)C(F)(F)C(F)(F)C(F)(F)C(F)(F)C(F)(F)C(F)(F)C(F)F`, the outcome with CD40, CD40 (gene 958) is “inactive”; in [1], “inactive”; in assay [2], “inactive”; in [3], “inactive”; in assay [4], “inactive”; in assay [5], “inactive”. The outcome in assay [6] is “inactive”; in [7], “inactive”; in assay [8], “inactive”; with CD69, CD69 (gene 969), “inactive”; in assay [9], “inactive”. Further, the half-maximal activity concentration (AC50) in assay [7] was 7.9 µM (active); in assay [8], 26.9 µM (active); in the assay with CD69, CD69 (gene 969), 23.2 µM (active); in the assay on TTR (gene 7276), 1.84 µM (active).
Regarding `OCC(O)CC(F)(F)C(F)(F)C(F)(F)C(F)(F)F` (centres undefined), the outcome with CD40, CD40 (gene 958) was “inactive”; in assay [1] it was “inactive”; in [2] it was “inactive”; in assay [3], “inactive”; in assay [4], “inactive”; in [5], “inactive”. In addition, the outcome was “inactive” in assay [6]; “inactive” in assay [7]; “inactive” in assay [8]; “inactive” in the assay with CD69, CD69 (gene 969); “inactive” in [9]. For the same compound, the AC50 with CD69, CD69 (gene 969) is 0.22 µM (active).
Regarding `O=C(Cl)C(F)(F)C(F)(F)C(F)(F)C(F)(F)C(F)(F)C(F)(F)F`, the outcome is “inactive” with CD40, CD40 (gene 958); “inactive” in assay [1]; “inactive” in assay [2]; “inactive” in [3]; “inactive” in assay [4]; “inactive” in assay [5]. For the same compound, the outcome in [6] was “inactive”; in assay [7], “inactive”; in [8], “inactive”; with CD69, CD69 (gene 969) it was “inactive”. For the same compound, the half-maximal activity concentration (AC50) in [6] is 7.98 µM (active) and 7.26 µM (active); in the assay on TTR (gene 7276), 0.685 µM (active).
As to `O=S(=O)(O)CCC(F)(F)C(F)(F)C(F)(F)C(F)(F)C(F)(F)C(F)(F)C(F)(F)C(F)(F)F`, the AC50 was 20.9 µM (active) with CD40, CD40 (gene 958); 21.3 µM (active) in [3]; 30 µM (active) in assay [6]; 8.71 µM (active) in assay [8]; 8.98 µM (active) with TTR (gene 7276). The outcome with CD40, CD40 (gene 958) is “inactive”; in assay [1], “inactive”; in assay [2] it was “inactive”; in assay [3], “inactive”; in assay [4], “inactive”; in [5] it was “inactive”. Besides, the outcome is “inactive” in assay [7]; “inactive” in assay [8]; “inactive” in the assay with CD69, CD69 (gene 969); “inactive” in assay [10]; “inactive” in assay [11]; “inactive” in assay [9].
Turning to `NCC(F)(F)C(F)(F)C(F)(F)C(F)(F)C(F)(F)C(F)(F)C(F)(F)C(F)(F)F`, the outcome with CD40, CD40 (gene 958) is “inactive”; in assay [1], “inactive”; in assay [2] it was “inactive”; in assay [3] it was “inactive”; in assay [4] it was “inactive”; in assay [5] it was “inactive”. In addition, the outcome in assay [6] was “inactive”; in assay [7], “inactive”; in assay [8], “inactive”; with CD69, CD69 (gene 969) it was “inactive”.
For `OCC(F)(F)C(F)(F)C(F)(F)C(F)(F)C(F)(F)C(F)(F)C(F)(F)C(F)(F)CO`, the AC50 with CD40, CD40 (gene 958) was 46.5 µM (active) and 41.2 µM (active); in assay [2], 47.6 µM (active) and 50.3 µM (active); in assay [3], 51.5 µM (active) and 36.1 µM (active); in [4], 52.9 µM (active) and 54 µM (active); in assay [5], 39.7 µM (active); in assay [6], 21.5 µM (active) and 42.7 µM (active). For the same compound, the concentration at half-maximal activity (AC50) in [7] is 46 µM (active) and 39.8 µM (active); in the assay on TTR (gene 7276) it was 2.78 µM (active); in assay [9], 72.8 µM (active). Further, the outcome in assay [1] is “inactive”; in assay [5], “inactive”; in assay [8], “inactive”; with CD69, CD69 (gene 969) it was “inactive”.

These data come from PubChem BioAssay (EPA / NIEHS).
